One may read the inhibition as the drop in the measured response relative to a control, in per cent. In general, remaining activity refers to the signal under treatment as a percentage of the control signal.

Each structure is given as a SMILES string. A number with no mark means an inactive call. Unless noted, how the calls were made is not given here.

System in the first experiment: not listed separately
Nature of the experiment: compounds altering circadian rhythm period length – cell-based, LOPAC library, luminescence reporter (AID 2774).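 Further: values are relative to mean of DMSO wells on each plate.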 The settings on record: circadian reporter cells, at 7 µM, actives lie on both sides.
On to `CC1OC1P(=O)(O)O` (stereo unspecified), for which the period change was -0.1 h.

`CC(N)C(=O)OC(C)(C)Cc1ccc(Cl)cc1` (stereo unspecified): the period change was -0.005 h.

`CCn1cc(C(=O)O)c(=O)c2ccc(C)nc21`: the period change was -0.11 h.

A further experiment concerns Hepatitis C virus NS3 helicase. In words: blockers of NS3h binding to ssDNA – biochemical, fluorescence polarization, LOPAC1280 library, primary screen (AID 687035; in the data active means inhibition above about 37%). The following applies: Purified HCV NS3 helicase, Cy5-dT15 ssDNA binding fluorescence polarization; active compounds read high; concentration not given here.
For the compound `CC1OC1P(=O)(O)O` (stereo unspecified), the inhibition was -2%.

As to `CC(N)C(=O)OC(C)(C)Cc1ccc(Cl)cc1` (stereo unspecified), the inhibition is -4%.

Turning to `CCn1cc(C(=O)O)c(=O)c2ccc(C)nc21`, the inhibition was -5%.

System in a further experiment: not listed separately
Nature of the experiment: compounds altering Cy5-DNA-NS3h complex signal – biochemical, LOPAC1280, artefact control for HCV NS3 helicase inhibitor project (AID 687037). The following applies: Cy5-DNA-NS3h complex fluorescence interference counterscreen.
Take `CC1OC1P(=O)(O)O` (stereo unspecified): the fluorescence ratio (interference) was 1.

In the case of `CC(N)C(=O)OC(C)(C)Cc1ccc(Cl)cc1` (stereo unspecified), the fluorescence ratio (interference) is 1.

In the case of `CCn1cc(C(=O)O)c(=O)c2ccc(C)nc21`, the fluorescence ratio (interference) was 1.

A further experiment has as its system Aerobactin synthetase IucA (Klebsiella pneumoniae hvKP1). Nature of the experiment: IucA enzyme inhibition, primary screen, biochemical, Spectrum library (AID 1346200).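 Further: 100% = wells without compound and 0% = wells lacking enzyme.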 The settings on record: malachite green pyrophosphate, A620, at 8 µM, active compounds read low.
Regarding `CC1OC1P(=O)(O)O` (stereo unspecified), the activity remaining was 94.8%.

Regarding `c1ccc([C@H]2CN3CCSC3=N2)cc1`, the activity remaining was 117%.

On to `NCCCCN=C(N)N`, for which the activity remaining is 123%.

For `NC12CC3CC(CC(C3)C1)C2`, the activity remaining was 107%.

As to `CN1CCN(CCCN2c3ccccc3Sc3ccc(Cl)cc32)CC1`, the activity remaining was 123%.

With `CN1CCN(CCCN2c3ccccc3Sc3ccc(C(F)(F)F)cc32)CC1`, the activity remaining was 122%.

Take `CCC1(c2ccccc2)C(=O)NCNC1=O`: the activity remaining was 125%.

As for `CCCCCCCCCCCCCC(=O)O[C@@H]1[C@@H](C)[C@@]2(O)[C@@H](C=C(CO)C[C@]3(O)C(=O)C(C)=C[C@@H]23)[C@@H]2C(C)(C)[C@]12OC(C)=O`, the activity remaining was 115%.

In the case of `FC(F)(F)c1ccccc1-n1ccnc1`, the activity remaining was 85.9%.

Turning to `NC(=O)NO`, the activity remaining is 121%.

Regarding `Cc1ccc(/C(=C\CN2CCCC2)c2ccccn2)cc1`, the activity remaining is 103%.

Take `CC(CN1c2ccccc2Sc2ccccc21)N(C)C` (stereo unspecified): the activity remaining is 78.1%.

On to `O=C(O)c1cc(=O)c2ccccc2[nH]1`, for which the activity remaining is 113%.

In the case of `OCCN(CCO)c1nc(N2CCCCC2)c2nc(N(CCO)CCO)nc(N3CCCCC3)c2n1`, the activity remaining was 89.5%.

For the compound `CC(N)C(=O)OC(C)(C)Cc1ccc(Cl)cc1` (stereo unspecified), the activity remaining was 86.1%.

`CN=C(NC#N)NCCSCc1nc[nH]c1C`: the activity remaining is 98.9%.

With `Cc1cc(C(C)(C)C)c(O)c(C)c1CC1=NCCN1`, the activity remaining was 114%.

Turning to `CN1C(C(=O)Nc2ccccn2)=C(O)c2ccccc2S1(=O)=O`, the activity remaining is 115%.

With `CN(C)C(=O)C(CCN1CCC(O)(c2ccc(Cl)cc2)CC1)(c1ccccc1)c1ccccc1`, the activity remaining was 113%.

Consider `CCN(CC)CCNC(=O)c1cc(S(C)(=O)=O)ccc1OC`, for which the activity remaining is 120%.

Regarding `CN=C(N)NCCC[C@H](N)C(=O)O`, the activity remaining is 116%.

As for `Cc1ccc(Cl)c(Nc2ccccc2C(=O)O)c1Cl`, the activity remaining is 93.4%.

For `CCn1cc(C(=O)O)c(=O)c2ccc(C)nc21`, the activity remaining is 117%.

`O=[N+]([O-])c1cccc2c(Br)[nH]nc12`: the activity remaining is 118%.

Consider `CCCC(C(=O)OCCN(CC)CC)(c1ccccc1)c1ccccc1`, for which the activity remaining is 105%.

Take `CCCn1c(=O)c2[nH]c(C3CCCC3)nc2n(CCC)c1=O`: the activity remaining was 82.2%.

As for `CC(N=C(NC#N)Nc1ccncc1)C(C)(C)C` (stereo unspecified), the activity remaining was 105%.

As for `CC(=O)NCCc1c[nH]c2ccc(O)cc12`, the activity remaining was 113%.

Consider `Nc1c2c(nc3ccccc13)CCCC2O` (stereo unspecified), for which the activity remaining was 105%.

Regarding `C[n+]1cc2c3c(ccc2c2ccc4cc5c(cc4c21)OCO5)OCO3`, the activity remaining is 97.5%.

For the compound `COc1cc([C@@H]2c3cc4c(cc3[C@H](O)[C@H]3COC(=O)[C@H]23)OCO4)cc(OC)c1OC`, the activity remaining is 102%.

Turning to `O=C(O)CCc1nc(-c2ccccc2)c(-c2ccccc2)o1`, the activity remaining is 111%.

Take `C[N+]1(C)C2CC(OC(=O)[C@@H](CO)c3ccccc3)CC1C1OC12` (stereo partly specified): the activity remaining is 102%.

On to `CCN(CC)CCOC(=O)c1ccc(N)cc1`, for which the activity remaining is 105%.

In the case of `Cn1cnc2c1c(=O)[nH]c(=O)n2C`, the activity remaining is 126%.

For `CN(C)CCC(c1ccccc1)c1ccccn1` (stereo unspecified), the activity remaining was 109%.

Regarding `CC[C@@]1(C2O[C@@H](C3O[C@@](O)(CC)[C@H](C)C[C@@H]3C)C[C@@H]2C)CC[C@H]([C@]2(C)CCC3(C[C@H](O)[C@@H](C)[C@@H]([C@H](C)[C@@H](OC)[C@H](C)C(=O)O)O3)O2)O1` (stereo partly specified), the activity remaining is 112%.

For `N[C@@H](CC(=O)N1CCn2c(nnc2C(F)(F)F)C1)Cc1cc(F)c(F)cc1F`, the activity remaining was 110%.

Turning to `CC(C[N+](C)(C)C)OC(N)=O` (stereo unspecified), the activity remaining is 116%.

Turning to `N=c1nc(N2CCCCC2)cc(N)n1O`, the activity remaining is 110%.

Another experiment relates to Aerobactin synthetase IucA (Klebsiella pneumoniae, hypervirulent). Nature of the experiment: biochemical IucA inhibition screen of LOPAC library by absorbance (AID 1346212).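 Further: 100% = no compound wells and 0% = no enzyme wells.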 The settings on record: IucA enzyme assay, absorbance (OD) readout; active compounds read low;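 tested at 8 µM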.
On to `CC1OC1P(=O)(O)O` (stereo unspecified), for which the remaining activity was 105%.

As to `c1ccc([C@H]2CN3CCSC3=N2)cc1`, the remaining activity is 112%.

Regarding `NCCCCN=C(N)N`, the remaining activity is 111%.

On to `NC12CC3CC(CC(C3)C1)C2`, for which the remaining activity is 119%.

As for `CN1CCN(CCCN2c3ccccc3Sc3ccc(Cl)cc32)CC1`, the remaining activity is 86.1%.

Consider `CN1CCN(CCCN2c3ccccc3Sc3ccc(C(F)(F)F)cc32)CC1`, for which the remaining activity is 93.4%.

For the compound `CCC1(c2ccccc2)C(=O)NCNC1=O`, the remaining activity was 75.1%.

For the compound `CCCCCCCCCCCCCC(=O)O[C@@H]1[C@@H](C)[C@@]2(O)[C@@H](C=C(CO)C[C@]3(O)C(=O)C(C)=C[C@@H]23)[C@@H]2C(C)(C)[C@]12OC(C)=O`, the remaining activity is 75.1%.

As for `FC(F)(F)c1ccccc1-n1ccnc1`, the remaining activity is 102%.

As to `NC(=O)NO`, the remaining activity is 117%.

In the case of `Cc1ccc(/C(=C\CN2CCCC2)c2ccccn2)cc1`, the remaining activity was 121%.

On to `CC(CN1c2ccccc2Sc2ccccc21)N(C)C` (stereo unspecified), for which the remaining activity was 109%.

On to `O=C(O)c1cc(=O)c2ccccc2[nH]1`, for which the remaining activity is 109%.

As to `OCCN(CCO)c1nc(N2CCCCC2)c2nc(N(CCO)CCO)nc(N3CCCCC3)c2n1`, the remaining activity is 92.9%.

With `CC(N)C(=O)OC(C)(C)Cc1ccc(Cl)cc1` (stereo unspecified), the remaining activity was 119%.

Regarding `CN=C(NC#N)NCCSCc1nc[nH]c1C`, the remaining activity was 116%.

Consider `Cc1cc(C(C)(C)C)c(O)c(C)c1CC1=NCCN1`, for which the remaining activity is 117%.

As to `CN1C(C(=O)Nc2ccccn2)=C(O)c2ccccc2S1(=O)=O`, the remaining activity is 109%.

On to `CN(C)C(=O)C(CCN1CCC(O)(c2ccc(Cl)cc2)CC1)(c1ccccc1)c1ccccc1`, for which the remaining activity was 114%.

On to `CCN(CC)CCNC(=O)c1cc(S(C)(=O)=O)ccc1OC`, for which the remaining activity was 104%.

As for `CN=C(N)NCCC[C@H](N)C(=O)O`, the remaining activity is 111%.

For `Cc1ccc(Cl)c(Nc2ccccc2C(=O)O)c1Cl`, the remaining activity is 128%.

On to `CCn1cc(C(=O)O)c(=O)c2ccc(C)nc21`, for which the remaining activity was 122%.

With `O=[N+]([O-])c1cccc2c(Br)[nH]nc12`, the remaining activity is 110%.

As to `CCCC(C(=O)OCCN(CC)CC)(c1ccccc1)c1ccccc1`, the remaining activity was 118%.

Turning to `CCCn1c(=O)c2[nH]c(C3CCCC3)nc2n(CCC)c1=O`, the remaining activity is 76.9%.

Consider `CC(N=C(NC#N)Nc1ccncc1)C(C)(C)C` (stereo unspecified), for which the remaining activity is 92.7%.

Turning to `CC(=O)NCCc1c[nH]c2ccc(O)cc12`, the remaining activity is 106%.

For the compound `Nc1c2c(nc3ccccc13)CCCC2O` (stereo unspecified), the remaining activity was 101%.

For `C[n+]1cc2c3c(ccc2c2ccc4cc5c(cc4c21)OCO5)OCO3`, the remaining activity is 102%.

`COc1cc([C@@H]2c3cc4c(cc3[C@H](O)[C@H]3COC(=O)[C@H]23)OCO4)cc(OC)c1OC`: the remaining activity is 124%.

Take `O=C(O)CCc1nc(-c2ccccc2)c(-c2ccccc2)o1`: the remaining activity was 116%.

As for `CCN(CC)CCOC(=O)c1ccc(N)cc1`, the remaining activity was 106%.

For the compound `Cn1cnc2c1c(=O)[nH]c(=O)n2C`, the remaining activity is 97.1%.

Take `CN(C)CCC(c1ccccc1)c1ccccn1` (stereo unspecified): the remaining activity is 89.8%.

Regarding `CC(C[N+](C)(C)C)OC(N)=O` (stereo unspecified), the remaining activity was 114%.

For `N=c1nc(N2CCCCC2)cc(N)n1O`, the remaining activity is 118%.

These data come from PubChem BioAssay.
